Measured values reported in article PMC12820563, “FoxP3 forms a head-to-head dimer in vivo and stabilizes its multimerization on adjacent microsatellites”.
Over roughly 16,000 sequences, “rpm ratio (pull-down/input)” has its median near 0.5; the highest 2% begin near 5.5. Many of the other results were omitted from the sample, so the highest values are more common in it than they were.

target: T1, MBP-FoxP3dN (Mus musculus, UniProt Q99JB6 188-423); assay: PD-seq (MBP pull-down with sequencing); 20 mM Tris-HCl pH 7.5, 100 mM NaCl, 1.5 mM MgCl2, 0.4 uM protein, 0.1 uM dsDNA library, 30 min, room temperature, amylose pull-down; high values mean tight binding; settings: protein: recombinant; tags: His6-MBP; chain copies: 2; dsDNA, one strand shown
T1 sequence: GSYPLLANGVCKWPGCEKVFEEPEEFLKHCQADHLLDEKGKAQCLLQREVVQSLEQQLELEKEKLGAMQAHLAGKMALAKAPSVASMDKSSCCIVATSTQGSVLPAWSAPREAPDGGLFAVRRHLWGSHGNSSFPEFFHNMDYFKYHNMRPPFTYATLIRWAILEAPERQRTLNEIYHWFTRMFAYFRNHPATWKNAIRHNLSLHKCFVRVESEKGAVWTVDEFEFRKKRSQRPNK
Method in brief: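 Protein and DNA were mixed at 0.4 µM and 0.1 µM and held for 30 min at room temperature in Tris pH 7.5 buffer with NaCl and MgCl2; the protein was a His6-MBP-tagged, N-terminally truncated mouse FoxP3 or FoxP1 fragment from E. coli, and the DNA a Klenow-filled double-stranded degenerate library. Amylose resin captured the complexes, which were washed three times. Binding is read as reads-per-million enrichment of pull-down versus input after Illumina sequencing, with replicates pooled.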

How did the binding signal turn out when “GATGATTGTTCTCCCAGCTGATGAATTCTAAAGCTCGAGTAAACAAATTTTCCTAATCTTTCTGTTCAAGCGCCATCTAC” was run?
Its binding signal is 0.248 RPM ratio (pull-down/input).

“GATGATTGTTCTCCCAGCTGATGAATTGTTTCTGTCGAGTAAACAAATTTTCCTAATCTTTCTGTTCAAGCGCCATCTAC” was tested. Which binding signal did it give?
The binding signal was 1 RPM ratio (pull-down/input).

With “GATGATTGTTCTCCCAGCTGATGAATTGCAACTCTCGAGTAAACAAATTTTCCTAATCTTTCTGTTCAAGCGCCATCTAC” as the sequence, how does the binding signal read?
Its binding signal is 2.79 RPM ratio (pull-down/input).

With “GATGATTGTTCTCCCAGCTGATGAATTTGCTTGTTCGAGTAAACAAATTTTCCTAATCTTTCTGTTCAAGCGCCATCTAC” as the sequence, how does the binding signal read?
The binding signal was 6.99 RPM ratio (pull-down/input).

Which binding signal does the source give for “GATGATTGTTCTCCCAGCTGATGAATTTATTTTCTCGAGTAAACAAATTTTCCTAATCTTTCTGTTCAAGCGCCATCTAC” here?
The binding signal was 5.54 RPM ratio (pull-down/input).

For “GATGATTGTTCTCCCAGCTGATGAATTTGCTGTCTCGAGTAAACAAATTTTCCTAATCTTTCTGTTCAAGCGCCATCTAC”, which binding signal is on record?
The binding signal was 6.16 RPM ratio (pull-down/input).

With “GATGATTGTTCTCCCAGCTGATGAATTGCATCATTCGAGTAAACAAATTTTCCTAATCTTTCTGTTCAAGCGCCATCTAC” as the sequence, how does the binding signal read?
The binding signal was 5.15 RPM ratio (pull-down/input).

For “GATGATTGTTCTCCCAGCTGATGAATTGTGTGTATCGAGTAAACAAATTTTCCTAATCTTTCTGTTCAAGCGCCATCTAC”, which binding signal is on record?
The binding signal was 6.39 RPM ratio (pull-down/input).

How did the binding signal turn out when “GATGATTGTTCTCCCAGCTGATGAATTTGCCTTTTCGAGTAAACAAATTTTCCTAATCTTTCTGTTCAAGCGCCATCTAC” was run?
Its binding signal is 2.1 RPM ratio (pull-down/input).

“GATGATTGTTCTCCCAGCTGATGAATTACGCAGCTCGAGTAAACAAATTTTCCTAATCTTTCTGTTCAAGCGCCATCTAC” was tested. Which binding signal did it give?
The binding signal was 1.78 RPM ratio (pull-down/input).

How did the binding signal turn out when “GATGATTGTTCTCCCAGCTGATGAATTGCCTCCATCGAGTAAACAAATTTTCCTAATCTTTCTGTTCAAGCGCCATCTAC” was run?
Its binding signal is 1.28 RPM ratio (pull-down/input).

How did the binding signal turn out when “GATGATTGTTCTCCCAGCTGATGAATTATTTTGGTCGAGTAAACAAATTTTCCTAATCTTTCTGTTCAAGCGCCATCTAC” was run?
The binding signal was 0.995 RPM ratio (pull-down/input).

Which binding signal does the source give for “GATGATTGTTCTCCCAGCTGATGAATTAGTTTGTTCGAGTAAACAAATTTTCCTAATCTTTCTGTTCAAGCGCCATCTAC” here?
Its binding signal is 6.22 RPM ratio (pull-down/input).

How did the binding signal turn out when “GATGATTGTTCTCCCAGCTGATGAATTGGCCCTCTCGAGTAAACAAATTTTCCTAATCTTTCTGTTCAAGCGCCATCTAC” was run?
Its binding signal is 0.358 RPM ratio (pull-down/input).

For “GATGATTGTTCTCCCAGCTGATGAATTCGTATATTCGAGTAAACAAATTTTCCTAATCTTTCTGTTCAAGCGCCATCTAC”, which binding signal is on record?
The binding signal was 2.61 RPM ratio (pull-down/input).

For “GATGATTGTTCTCCCAGCTGATGAATTAATTGTCTCGAGTAAACAAATTTTCCTAATCTTTCTGTTCAAGCGCCATCTAC”, which binding signal is on record?
The binding signal was 3.16 RPM ratio (pull-down/input).

“GATGATTGTTCTCCCAGCTGATGAATTCTTAGCCTCGAGTAAACAAATTTTCCTAATCTTTCTGTTCAAGCGCCATCTAC” was tested. Which binding signal did it give?
Its binding signal is 0.373 RPM ratio (pull-down/input).

With “GATGATTGTTCTCCCAGCTGATGAATTGCTTTACTCGAGTAAACAAATTTTCCTAATCTTTCTGTTCAAGCGCCATCTAC” as the sequence, how does the binding signal read?
The binding signal was 1.22 RPM ratio (pull-down/input).

“GATGATTGTTCTCCCAGCTGATGAATTCTTCGATTCGAGTAAACAAATTTTCCTAATCTTTCTGTTCAAGCGCCATCTAC” was tested. Which binding signal did it give?
Its binding signal is 0.253 RPM ratio (pull-down/input).

For “GATGATTGTTCTCCCAGCTGATGAATTATGAGAGTCGAGTAAACAAATTTTCCTAATCTTTCTGTTCAAGCGCCATCTAC”, which binding signal is on record?
The binding signal was 0.397 RPM ratio (pull-down/input).

For “GATGATTGTTCTCCCAGCTGATGAATTCAGTTCGTCGAGTAAACAAATTTTCCTAATCTTTCTGTTCAAGCGCCATCTAC”, which binding signal is on record?
The binding signal was 0.758 RPM ratio (pull-down/input).

With “GATGATTGTTCTCCCAGCTGATGAATTAGTTTGCTCGAGTAAACAAATTTTCCTAATCTTTCTGTTCAAGCGCCATCTAC” as the sequence, how does the binding signal read?
The binding signal was 5.59 RPM ratio (pull-down/input).

“GATGATTGTTCTCCCAGCTGATGAATTCTGTAGGTCGAGTAAACAAATTTTCCTAATCTTTCTGTTCAAGCGCCATCTAC” was tested. Which binding signal did it give?
Its binding signal is 0.948 RPM ratio (pull-down/input).

Which binding signal does the source give for “GATGATTGTTCTCCCAGCTGATGAATTAACTTAGTCGAGTAAACAAATTTTCCTAATCTTTCTGTTCAAGCGCCATCTAC” here?
The binding signal was 0.295 RPM ratio (pull-down/input).

With “GATGATTGTTCTCCCAGCTGATGAATTTAGTGGGTCGAGTAAACAAATTTTCCTAATCTTTCTGTTCAAGCGCCATCTAC” as the sequence, how does the binding signal read?
Its binding signal is 1.06 RPM ratio (pull-down/input).

For “GATGATTGTTCTCCCAGCTGATGAATTATGCAAATCGAGTAAACAAATTTTCCTAATCTTTCTGTTCAAGCGCCATCTAC”, which binding signal is on record?
Its binding signal is 1.16 RPM ratio (pull-down/input).

“GATGATTGTTCTCCCAGCTGATGAATTCTGTTGTTCGAGTAAACAAATTTTCCTAATCTTTCTGTTCAAGCGCCATCTAC” was tested. Which binding signal did it give?
The binding signal was 7.51 RPM ratio (pull-down/input).

For “GATGATTGTTCTCCCAGCTGATGAATTGGAAGCATCGAGTAAACAAATTTTCCTAATCTTTCTGTTCAAGCGCCATCTAC”, which binding signal is on record?
The binding signal was 0.654 RPM ratio (pull-down/input).

Which binding signal does the source give for “GATGATTGTTCTCCCAGCTGATGAATTGTAACCGTCGAGTAAACAAATTTTCCTAATCTTTCTGTTCAAGCGCCATCTAC” here?
The binding signal was 0.518 RPM ratio (pull-down/input).

“GATGATTGTTCTCCCAGCTGATGAATTTCTACCGTCGAGTAAACAAATTTTCCTAATCTTTCTGTTCAAGCGCCATCTAC” was tested. Which binding signal did it give?
Its binding signal is 0.222 RPM ratio (pull-down/input).

How did the binding signal turn out when “GATGATTGTTCTCCCAGCTGATGAATTGTGTTCTTCGAGTAAACAAATTTTCCTAATCTTTCTGTTCAAGCGCCATCTAC” was run?
Its binding signal is 2.39 RPM ratio (pull-down/input).

“GATGATTGTTCTCCCAGCTGATGAATTGAACTGGTCGAGTAAACAAATTTTCCTAATCTTTCTGTTCAAGCGCCATCTAC” was tested. Which binding signal did it give?
The binding signal was 0.209 RPM ratio (pull-down/input).

With “GATGATTGTTCTCCCAGCTGATGAATTCGCCATGTCGAGTAAACAAATTTTCCTAATCTTTCTGTTCAAGCGCCATCTAC” as the sequence, how does the binding signal read?
The binding signal was 0.854 RPM ratio (pull-down/input).

How did the binding signal turn out when “GATGATTGTTCTCCCAGCTGATGAATTAGGATGTTCGAGTAAACAAATTTTCCTAATCTTTCTGTTCAAGCGCCATCTAC” was run?
Its binding signal is 0.82 RPM ratio (pull-down/input).

Which binding signal does the source give for “GATGATTGTTCTCCCAGCTGATGAATTAAAGCTGTCGAGTAAACAAATTTTCCTAATCTTTCTGTTCAAGCGCCATCTAC” here?
Its binding signal is 0.47 RPM ratio (pull-down/input).

For “GATGATTGTTCTCCCAGCTGATGAATTTTGATGTTCGAGTAAACAAATTTTCCTAATCTTTCTGTTCAAGCGCCATCTAC”, which binding signal is on record?
The binding signal was 3.91 RPM ratio (pull-down/input).

Which binding signal does the source give for “GATGATTGTTCTCCCAGCTGATGAATTTGCTGTTTCGAGTAAACAAATTTTCCTAATCTTTCTGTTCAAGCGCCATCTAC” here?
Its binding signal is 6.28 RPM ratio (pull-down/input).

For “GATGATTGTTCTCCCAGCTGATGAATTAAAGTGCTCGAGTAAACAAATTTTCCTAATCTTTCTGTTCAAGCGCCATCTAC”, which binding signal is on record?
The binding signal was 0.358 RPM ratio (pull-down/input).

For “GATGATTGTTCTCCCAGCTGATGAATTATGTTTGTCGAGTAAACAAATTTTCCTAATCTTTCTGTTCAAGCGCCATCTAC”, which binding signal is on record?
The binding signal was 7.57 RPM ratio (pull-down/input).

How did the binding signal turn out when “GATGATTGTTCTCCCAGCTGATGAATTCTGCGGGTCGAGTAAACAAATTTTCCTAATCTTTCTGTTCAAGCGCCATCTAC” was run?
The binding signal was 0.928 RPM ratio (pull-down/input).

How did the binding signal turn out when “GATGATTGTTCTCCCAGCTGATGAATTGAGTATATCGAGTAAACAAATTTTCCTAATCTTTCTGTTCAAGCGCCATCTAC” was run?
The binding signal was 1.7 RPM ratio (pull-down/input).

With “GATGATTGTTCTCCCAGCTGATGAATTCGCATGATCGAGTAAACAAATTTTCCTAATCTTTCTGTTCAAGCGCCATCTAC” as the sequence, how does the binding signal read?
Its binding signal is 0.877 RPM ratio (pull-down/input).

For “GATGATTGTTCTCCCAGCTGATGAATTCTTTCCCTCGAGTAAACAAATTTTCCTAATCTTTCTGTTCAAGCGCCATCTAC”, which binding signal is on record?
Its binding signal is 0.206 RPM ratio (pull-down/input).

With “GATGATTGTTCTCCCAGCTGATGAATTCGCGCCATCGAGTAAACAAATTTTCCTAATCTTTCTGTTCAAGCGCCATCTAC” as the sequence, how does the binding signal read?
The binding signal was 2.63 RPM ratio (pull-down/input).

For “GATGATTGTTCTCCCAGCTGATGAATTAGTGAATTCGAGTAAACAAATTTTCCTAATCTTTCTGTTCAAGCGCCATCTAC”, which binding signal is on record?
Its binding signal is 0.976 RPM ratio (pull-down/input).
